Reference: the antibiotic and cytotoxicity screens of Wong et al. (2023)
About 500 (1.3%) of roughly 39,000 compounds were called active. The sample holds actives, similar compounds and a random draw of the others, so the mix is not that of the screen.

test system: S. aureus RN4220; assay: growth inhibition call (relative growth <= 0.2); details: 50 µM

| Compound | growth inhibition call |
| --- | --- |
| COc1ccc2c3c([nH]c2c1)[C@H](CO)N(Cc1ccc(cc1)Cl)C[C@]13CCN(CC1)Cc1ccccc1 | inactive |
| Cc1ccc(S(=O)(=O)Nc2ccc3c(c2)C(=O)N([C@@H](C)CO)C[C@@H](C)[C@@H](CN(C)C(=O)Nc2ccc(F)cc2)OCCCC[C@H](C)O3)cc1 | inactive |
| CCCCCCCc1c(C)c(O)cc2c1[nH]c1ccccc12 | inactive |
| O=C(/C=C/c1cccc(-c2cn(CC(=O)N3CCC4(CC3)C(=O)NCN4c3ccccc3)nn2)c1)NO | inactive |
| CC1(C)C(=O)NCCN1C(=O)Cc1ccccc1 | inactive |
| C[C@@H]1CN([C@@H](C)CO)C(=O)c2cc(NS(=O)(=O)c3cn(C)cn3)ccc2O[C@@H](C)CCCCO[C@@H]1CN(C)S(=O)(=O)c1cccs1 | inactive |
| Cc1noc(C)c1NC(=O)Nc1ccc2c(c1)C(=O)N([C@H](C)CO)C[C@@H](C)[C@H](CN(C)Cc1ccc3c(c1)OCO3)OCCCC[C@@H](C)O2 | inactive |
| CCCCCCCCCCCCCCCC(=O)OC1C(SC)OC(C(NC(=O)C2CC(CCC)CN2C)C(C)Cl)C(O)C1O.Cl (stereo not drawn) | inactive |
| COc1ccc(S(=O)(=O)N(C)C[C@H]2Oc3c(NS(=O)(=O)c4c(C)noc4C)cccc3C(=O)N([C@@H](C)CO)C[C@@H]2C)cc1 | inactive |
| C[C@H]1CN([C@@H](C)CO)C(=O)c2cccc(NC(=O)Nc3ccc(C(F)(F)F)cc3)c2O[C@@H]1CN(C)C(=O)Nc1ccccc1 | active |
| C[C@@H]1CN([C@@H](C)CO)C(=O)c2cccc(NC(=O)c3ccc(-c4nccs4)cc3)c2O[C@H]1CN(C)S(=O)(=O)c1cn(C)cn1 | inactive |
| C[C@H]1CN([C@@H](C)CO)C(=O)Cc2cc(NS(=O)(=O)c3cccs3)ccc2O[C@@H]1CN(C)C(=O)Nc1cccc2ccccc12 | inactive |
| C[C@@H]1CCCCO[C@H](CN(C)C(=O)Nc2ccc3c(c2)OCO3)[C@@H](C)CN([C@H](C)CO)C(=O)c2cc(NC(=O)Nc3ccccc3)ccc2O1 | inactive |
| C[C@H]1CN([C@@H](C)CO)C(=O)Cc2cc(NS(=O)(=O)c3ccc(Cl)cc3)ccc2O[C@@H]1CN(C)S(=O)(=O)c1cn(C)cn1 | inactive |
| Cc1cc(Cl)cc2sc(N(Cc3ccccn3)C(=O)c3ccc(S(=O)(=O)N4CCCC4)cc3)nc12 | inactive |
| c1ccc2c(-c3ccncc3)c[nH]c2c1 | inactive |
| COc1ccc(S(=O)(=O)N(C)C[C@H]2OCCCC[C@H](C)Oc3ccc(NS(C)(=O)=O)cc3C(=O)N([C@H](C)CO)C[C@H]2C)cc1 | inactive |
| COc1ccc(S(=O)(=O)Nc2ccc3c(c2)C(=O)N([C@@H](C)CO)C[C@H](C)[C@H](CN(C)CC2CC2)O3)cc1 | inactive |
| C[C@@H]1CCCCO[C@H](CN(C)Cc2ccc(C(F)(F)F)cc2)[C@@H](C)CN([C@@H](C)CO)C(=O)c2cc(NS(=O)(=O)c3cn(C)cn3)ccc2O1 | inactive |
| O=C(C[C@@H]1CC[C@H]2[C@@H](COC[C@H](O)CN2C(=O)Nc2cccc(F)c2)O1)NCCCN1CCOCC1 | inactive |
| Cc1ccc(NC(=O)Nc2cc(C(F)(F)F)ccc2F)cc1Nc1ccc2c(c1)NC(=O)/C2=C\c1ccc[nH]1 | inactive |

| Compound | growth inhibition call |
| --- | --- |
| C[C@@H]1CCCCO[C@@H](CN(C)Cc2ccncc2)[C@H](C)CN([C@H](C)CO)C(=O)c2cc(NC(=O)CCC(F)(F)F)ccc2O1 | inactive |
| NCCC(O)C(=O)NC1CC(N)C(OC2OC(CN)C(O)C(O)C2O)C(O)C1OC1OC(CO)C(O)C(N)C1O.O (stereo not drawn) | inactive |
| COc1ccc(NC(=O)Nc2cccc3c2O[C@H](CN(C)C(=O)Nc2ccc(C(F)(F)F)cc2)[C@@H](C)CN([C@@H](C)CO)C3=O)cc1 | inactive |
| CN1CC2(COC2)OCCS1(=O)=O | inactive |
| C[C@@H]1CCCCO[C@H](CN(C)C(=O)Nc2ccc3c(c2)OCO3)[C@H](C)CN([C@H](C)CO)C(=O)c2cc(NS(=O)(=O)c3ccc(F)cc3)ccc2O1 | inactive |
| C[C@@H]1CCCCO[C@H](CN(C)S(=O)(=O)c2ccc(Cl)cc2)[C@@H](C)CN([C@H](C)CO)C(=O)c2cc(NS(=O)(=O)c3ccc(F)cc3)ccc2O1 | inactive |
| C/C=C\C1=C(C(=O)O)N2C(=O)[C@H](NC(=O)[C@@H](N)c3ccc(O)cc3)[C@@H]2SC1 | inactive |
| COc1ccc(CN(C)C[C@H]2OCCCC[C@@H](C)Oc3ccc(NC(=O)Nc4ccccc4)cc3C(=O)N([C@@H](C)CO)C[C@@H]2C)cc1 | inactive |
| CC(C)NC(=O)Nc1ccc2c(c1)CC(=O)N([C@@H](C)CO)C[C@@H](C)[C@@H](CN(C)S(=O)(=O)c1ccc(F)cc1)O2 | inactive |
| Cc1noc(C)c1NC(=O)Nc1ccc2c(c1)C(=O)N([C@H](C)CO)C[C@@H](C)[C@@H](CN(C)C(=O)Nc1ccc(C(F)(F)F)cc1)O2 | inactive |
| CN1CCN(c2c(F)cc3c(=O)c(C(=O)O)cn4c3c2OCN4C)CC1 | active |
| O=C(N/N=C/c1ccc(CO)o1)c1ccccn1 | inactive |
| COc1cc(Cc2cc3c(c(CCc4ccccc4)n2)[Si](C(C)C)(C(C)C)OC3)cc(OC)c1OC | inactive |
| COC(=O)[C@H]1CCc2nc[nH]c2C1 | inactive |
| CCCC1CC(C(=O)NC(C(C)O)C2OC(SC)C(O)C(O)C2O)N(C)C1.Cl (stereo not drawn) | active |
| C[C@@H]1CN([C@H](C)CO)C(=O)c2cc(NC(=O)Nc3ccc(C(F)(F)F)cc3)ccc2O[C@@H]1CN(C)CC1CCCCC1 | inactive |
| O=C(C[C@@H]1CC[C@H]2NC[C@H](O)COC[C@@H]2O1)NCCN1CCCCC1 | inactive |
| Cl.Nc1ccn(C2OC(CO)C(O)C2(F)F)c(=O)n1 (stereo not drawn) | active |
| C[N+](C)(C)CCCCNC(=O)[C@H]1C[C@H]2C(=O)N[C@@H](CCCC[N+](C)(C)C)C(=O)N2[C@H]1c1ccc(O)cc1 | inactive |
| C[C@@H]1CN([C@H](C)CO)C(=O)c2cccc(NC(=O)c3cnccn3)c2O[C@H]1CN(C)Cc1ccc2c(c1)OCO2 | inactive |
| Cc1ccc(S(=O)(=O)N(C)C[C@@H]2OCCCC[C@H](C)Oc3ccc(NC(=O)c4ccccc4)cc3C(=O)N([C@@H](C)CO)C[C@H]2C)cc1 | inactive |

| Compound | growth inhibition call |
| --- | --- |
| CO[C@H]1CN(C)C(=O)c2cc(NS(=O)(=O)CC(F)(F)F)ccc2OC[C@@H](C)N(C(=O)NC(C)C)C[C@H]1C | inactive |
| COC(=O)/C=C/c1cn([C@H]2OC[C@@H](CO)[C@@H]2O)c(=O)[nH]c1=O | inactive |
| NC(C(=O)NC1C(=O)N2C(C(=O)O)=C(Cl)CSC12)c1ccccc1 (stereo not drawn) | active |
| O=C(C[C@@H]1CC[C@H](NC(=O)CN2CCOCC2)[C@@H](CO)O1)NCCc1ccccc1 | inactive |
| Cc1occc1CN | inactive |
| C[C@@H]1CN([C@@H](C)CO)S(=O)(=O)c2ccc(-c3cccc(C#N)c3)cc2O[C@H]1CN(C)C(=O)c1cccnc1 | inactive |
| C[C@@H]1CN([C@H](C)CO)C(=O)Cc2cc(NC(=O)CCCCCC(=O)Nc3ccccc3N)ccc2O[C@H]1CN(C)C(=O)Nc1ccc(F)cc1 | inactive |
| C[C@@H]1CCCCO[C@@H](CN(C)C(=O)C2CCCCC2)[C@@H](C)CN([C@@H](C)CO)C(=O)c2cc(NC(=O)Nc3ccc(C(F)(F)F)cc3)ccc2O1 | inactive |
| C[C@@H]1CN([C@H](C)CO)C(=O)c2cccc(NC(=O)Nc3cccc4ccccc34)c2O[C@@H]1CN(C)C(=O)Nc1cccc2ccccc12 | inactive |
| O=C(C[C@@H]1CC[C@H]2[C@@H](COC[C@H](O)CN2C(=O)Nc2cccc(Cl)c2)O1)NCCCN1CCOCC1 | active |
| O=C(C[C@H]1CC[C@H]2[C@@H](COC[C@H](O)CN2C(=O)Nc2cccc(F)c2)O1)NCCCN1CCOCC1 | inactive |
| CO/N=C1\CN(c2nc3c(cc2F)c(=O)c(C(=O)O)cn3C2CC2)C[C@@H]1CN | active |
| CN(C)CCOc1ccc(C(=C(CCCl)c2ccccc2)c2ccccc2)cc1.O=C(O)CC(O)(CC(=O)O)C(=O)O | active |
| COC(=O)C1=CC(CCCO)=C[C@@H](c2cccs2)N(Cc2cccc(OC(F)(F)F)c2)C=C1C(=O)OC | active |
| COc1cccc2c1C(=O)c1c(O)c3c(c(O)c1C2=O)C[C@@](O)(C(C)=O)C[C@@H]3O[C@H]1C[C@H](N)[C@H](O)[C@H](C)O1 | active |
| C[C@@H]1CCCCO[C@H](CN(C)C(=O)CCCN(C)C)[C@@H](C)CN([C@@H](C)CO)C(=O)c2cc(NC(=O)Nc3cccc4ccccc34)ccc2O1 | inactive |
| C[C@H]1CCCCO[C@H](CN(C)CC2CCCCC2)[C@@H](C)CN([C@@H](C)CO)C(=O)c2cc(NC(=O)C3CCCCC3)ccc2O1 | inactive |
| C[C@@H]1CN([C@H](C)CO)S(=O)(=O)c2ccc(C#Cc3ccccc3)cc2O[C@H]1CN(C)C(=O)CN(C)C | inactive |
| Cc1noc(C)c1NC(=O)N(C)C[C@@H]1OCCCC[C@@H](C)Oc2ccc(NC(=O)Cc3ccccc3)cc2C(=O)N([C@@H](C)CO)C[C@@H]1C | inactive |
| CN(C)c1cc(CNCC(C)(C)C)c(O)c2c1C[C@H]1C[C@H]3[C@H](N(C)C)C(=O)[C@H](C(N)=O)C(=O)[C@@]3(O)C(=O)[C@@H]1C2=O | active |
| CC(C)Oc1cccc(CC(=O)N2CCC[C@](CC[N+]34CCC(c5ccccc5)(CC3)CC4)(c3ccc(Cl)c(Cl)c3)C2)c1 | active |
